From PubChem BioAssay AID1159580 (chemical genetic matrix, 2015)
Values joined by “and” are separate entries in the source; they are usually repeats but may differ in a detail not shown here. Identical values can stand only once. Screen size: about 5,500 compounds; about 2,000 (36%) were called active. Inconclusive results (about 18%) are left out. No stated cut-off is given here; in the data, active means normalized growth mostly below about 0.91 (no sharp cut-off); inconclusive means no clear call, values can overlap the other calls; inactive means mostly above about 0.92. Some of the results follow.

Experiment: chemical genetic growth profiling, strain panel (AID 1159580);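 further: tested at 20 µM; growth read once vehicle control cultures reached saturation at 30 °C; 1 = growth at the plate median or of vehicle wells; lower values mean less growth of the strain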
Conditions: S. cerevisiae deletion strains, growth OD

Measured: normalized growth

S=P(N1CC1)(N1CC1)N1CC1
inactive: locus YAL013W, strain DEP1, active compounds read low 1.01 | locus YAL021C, strain ccr4, active compounds read low 1 | locus YAL026C, strain drs2, active compounds read low 1.01 | locus YAL030W, strain snc1, active compounds read low 0.996 | locus YBL061C, strain skt5, active compounds read low 1.01 | locus YBR009C, strain hhf1, active compounds read low 1.01 | locus YBR021W, strain FUR4, active compounds read low 0.946 | locus YBR023C, strain chs3, active compounds read low 1.02 | locus YBR171W, strain sec66, active compounds read low 1.01 | locus YBR229C, strain ROT2, active compounds read low 1.01 | locus YBR231C, strain swc5, active compounds read low 1.01 | locus YBR279W, strain paf1, active compounds read low 0.999 | locus YCL011C, strain gbp2, active compounds read low 1.01 | locus YCL016C, strain dcc1, active compounds read low 0.999 | locus YCL029C, strain bik1, active compounds read low 1.01 | locus YCL061C, strain MRC1, active compounds read low 1 | locus YCL069W, strain vba3, active compounds read low 1.01 | locus YCR088W, strain abp1, active compounds read low 1.02 | locus YDL005C, strain med2, active compounds read low 1.01 | locus YDL035C, strain GPR1, active compounds read low 1.02 | locus YDL040C, strain nat1, active compounds read low 1.01 | locus YDL074C, strain BRE1, active compounds read low 1.01 | locus YDL101C, strain DUN1, active compounds read low 1.01 | locus YDL134C, strain PPH21, active compounds read low 1 | locus YDL192W, strain arf1, active compounds read low 0.995 | locus YDR001C, strain nth1, active compounds read low 1.01 | locus YDR069C, strain doa4, active compounds read low 0.997 | locus YDR101C, strain arx1, active compounds read low 0.997 | locus YDR137W, strain rgp1, active compounds read low 1.02 | locus YDR150W, strain NUM1, active compounds read low 1 | locus YDR159W, strain sac3, active compounds read low 1 | locus YDR162C, strain NBP2, active compounds read low 1.01 | locus YDR195W, strain ref2 0.971 | locus YDR297W, strain sur2, active compounds read low 1 | locus YDR318W, strain mcm21, active compounds read low 1.01 | locus YDR334W, strain swr1, active compounds read low 1.01 | locus YDR335W, strain msn5, active compounds read low 1 | locus YDR388W, active compounds read low 1.01 | locus YDR392W, strain spt3, active compounds read low 1.03 | locus YDR502C, strain sam2, active compounds read low 0.996 | locus YEL003W, strain gim4, active compounds read low 1 | locus YEL037C, strain rad23, active compounds read low 1 | locus YEL061C, strain CIN8 (second series), active compounds read low 1 | locus YEL061C, strain CIN8, active compounds read low 1.01 | locus YER015W, strain faa2, active compounds read low 1 | locus YER016W, strain bim1, active compounds read low 1 | locus YER110C, active compounds read low 1.01 | locus YER111C, strain swi4, active compounds read low 0.99 | locus YER155C, strain BEM2 (second series), active compounds read low 1.03 | locus YER155C, strain BEM2, active compounds read low 1 | locus YER167W, strain BCK2, active compounds read low 1.01 | locus YFR010W, strain ubp6, active compounds read low 1.01 | locus YGL078C, strain dbp3, active compounds read low 0.999 | locus YGL086W, strain mad1, active compounds read low 1 | locus YGL167C, strain pmr1, active compounds read low 1.01 | locus YGL173C, strain kem1, active compounds read low 1.02 | locus YGL227W, strain vid30, active compounds read low 1.01 | locus YGL240W, strain doc1, active compounds read low 1.01 | locus YGL248W, strain PDE1, active compounds read low 1.01 | locus YGL253W, strain hxk2, active compounds read low 1.02 | locus YGR078C, strain PAC10, active compounds read low 1.01 | locus YGR135W, strain pre9, active compounds read low 0.996 | locus YGR229C, strain SMI1, active compounds read low 0.971 | locus YGR252W, strain gcn5, active compounds read low 0.985 | locus YHR013C, strain ard1, active compounds read low 0.997 | locus YHR027C, strain rpn1, active compounds read low 0.997 | locus YHR030C, strain SLT2, active compounds read low 1.01 and 0.994 | locus YHR079C, strain IRE1 (second series), active compounds read low 1 | locus YHR079C, strain IRE1, active compounds read low 0.985 | locus YHR094C, strain hxt1, active compounds read low 1 | locus YHR129C, strain ARP1, active compounds read low 1.03 | locus YHR142W, strain chs7, active compounds read low 1 | locus YHR200W, strain rpn10, active compounds read low 0.997 | locus YIL066C, strain RNR3, active compounds read low 1.02 | locus YIL073C, strain SPO22, active compounds read low 0.993 | locus YIL125W, strain kgd1, active compounds read low 1.01 | locus YIR030C, strain dcg1, active compounds read low 1.02 | locus YJL092W, strain hpr5, active compounds read low 1 | locus YJL095W, strain BCK1 (second series), active compounds read low 1.01 | locus YJL095W, strain BCK1, active compounds read low 1.02 and 1.01 | locus YJL115W, strain asf1, active compounds read low 1.01 | locus YJL129C, strain trk1, active compounds read low 1.02 | locus YJL134W, strain LCB3, active compounds read low 1.01 | locus YJL154C, strain vps35, active compounds read low 1.01 | locus YJL164C, strain tpk1, active compounds read low 1.01 | locus YJL166W, strain qcr8, active compounds read low 1.01 | locus YJL168C, strain set2, active compounds read low 0.999 | locus YJL187C, strain SWE1 (second series), active compounds read low 1.01 | locus YJR043C, strain POL32, active compounds read low 1 | locus YJR066W, strain TOR1, active compounds read low 0.976 | locus YJR075W, strain HOC1, active compounds read low 1.01
